This note sets out measurements from PubChem BioAssay AID463173 (ICCB-Longwood Screening Facility, Harvard Medical School, 2010).

Structures are written as SMILES. Among all 52,000 compounds or so, about 4,300 (8.3%) were called active. This is one part of a sample in which actives are shown more often than they occur. Values without a mark were called inactive. No stated cut-off is given here; in the data, active means survival mostly below about 52% (no sharp cut-off); inactive means mostly above about 56%.

The subject of the experiment is DeltatarO mutant. The experiment in a line: S. aureus survival, RN4220 and DeltatarO strains – OD600, teichoic acid synthesis inhibitors, primary screen (AID 463173). The following applies: S. aureus RN4220 wild type/DeltatarO growth, OD600, 18 h, active compounds read low, screened at 18.75 µg/mL (by protocol).
In the case of `Cc1ccc(O)c(CNc2cccc3cccnc23)c1`, the survival was 79%.
The same measure for `CC1CCCN(CNC(=O)c2ccccc2)C1` (stereo not given): 92%; for `COc1ccc(CCNC(=O)c2c(O)nc3ccccn3c2=O)cc1OC`: 54%.
Under `O=C(CSC1=Nc2ccccc2N=C(c2ccc(F)cc2)C1)NCc1ccc(Cl)cc1` stands 72%; under `CC(=O)Nc1ccc(C2Sc3ccccc3NC3=C2C(=O)c2ccccc23)cc1` (stereo not given), 116%; under `CCCSc1nnc2c(n1)OC(c1cccs1)Nc1ccc(Br)cc1-2` (stereo not given), 30% (active).
Under `Cc1ccc(-n2nnnc2CNC(=O)C(C)C)cc1C` stands 105%; under `CCc1ccc(NC(=O)Cn2ccn(-c3ccc(OC)cc3)c(=O)c2=O)cc1`, 67%.
As for `Cc1cc(C)c(NC(=O)Cn2c(=O)n(Cc3ccc(C(=O)NCc4ccco4)cc3)c(=O)c3sccc32)c(C)c1`, the survival was 173%.
The same measure for `C#CCn1cc(/C=C(/C#N)C(=O)Nc2ccccc2)c2ccccc21`: 54%; for `CCN1C(=O)c2ccccc2S(=O)(=O)c2ccc(C(=O)NCc3ccc(F)cc3)cc21`: 59%.
Under `CCOc1ccccc1CNC(=O)C1CCN(S(=O)(=O)c2ccc3[nH]c(=O)ccc3c2)CC1` stands 25% (active).
Under `Cc1cccc2c1-c1sc(C(=O)NCCCN3CCN(c4ccccc4F)CC3)cc1CO2` stands 63%.
Consider `CCOc1ccc(NC(=O)Cn2c(=O)n(Cc3nc(-c4ccccc4)no3)c(=O)c3cc4c(cc32)OCO4)cc1`, for which the survival is 89%.
Under `COC(=O)c1ccccc1NC(=O)c1nc(S(=O)(=O)Cc2cccc(C)c2)ncc1Cl` stands 39% (active); under `CCC1=Nc2cc(C(=O)NC3CCCC3)ccc2Sc2ccc(Br)cc21`, 44% (active); under `O=C(NCc1noc2ccccc12)N1CCN(c2ccccc2F)CC1`, 40%.
Under `Cc1cc(C)c(NC(=O)CSc2nc3nccnc3c(=O)n2CCc2c[nH]c3ccccc23)c(C)c1` stands 48%; under `CCOC(=O)c1ccc(N2C(=O)c3n[nH]c(C)c3C2c2ccc(C(C)(C)C)cc2)cc1` (stereo not given), 87%.
Under `COc1ccc(S(=O)(=O)c2cn(C)c3cc(N4CCCCCC4)c(F)cc3c2=O)cc1` stands 86%; under `COc1ccc(-n2nc(C(=O)N3CCC(C)CC3)c3c4ccccc4n(C)c3c2=O)cc1Cl`, 87%; under `CC(=O)c1ccc(NC(=O)Cn2c(=O)c3cccn3c3ccccc32)cc1`, 42% (active).
For the compound `Cc1cccc(N2CCn3c2nc2c3c(=O)n(CCCc3ccccc3)c(=O)n2C)c1`, the survival is 76%.
As for `CCOc1ccc(C(=O)Nc2nnc(S(=O)(=O)Nc3ccccc3)s2)cc1`, the survival is 34% (active).
Consider `CC(CNc1nc2ccccc2c2nc(-c3ccccc3)nn12)c1ccccc1` (stereo not given), for which the survival was 121%.
Take `O=C(Nc1onc2c1CCCC2)c1ccccc1`: the survival was 105%.
On to `Cc1cccc(OCC(=O)OC2CCN(C)CC2)c1`, for which the survival was 100%.
Under `CN(C)c1cccc(C(=O)Nc2nc3ccc(S(=O)(=O)N4CCCC4)cc3s2)c1` stands 135%.
The same measure for `Nc1c(-c2nc(-c3ccc(Cl)cc3)no2)nnn1-c1ccc(C(F)(F)F)c(Cl)c1`: 75%; for `O=C(CSc1c2c(nc3cc(Cl)ccc13)CCCC2)N1CCN(c2ccccc2)CC1`: 33% (active); for `CCOc1cc(C2C(C(=O)OC)=C(C)NC3=C2C(=O)c2ccccc23)c(Br)cc1OC` (stereo not given): 52%.
The same measure for `COc1ccc(NC(=O)C2CCN(c3ccc(Sc4ccc(C)cc4)nn3)CC2)cc1`: 74%; for `Cc1ccc(OCC(=O)Nc2cccc(-c3nc4ccccc4s3)c2)cc1`: 47% (active).
With `CCc1ccc(-c2nc(CN3CCC(C(=O)NCCc4ccc(C)cc4)CC3)c(C)o2)cc1`, the survival was 95%.
Under `CC1CCN(S(=O)(=O)c2ccc(N3CCCCS3(=O)=O)cc2)CC1` stands 71%.
For `Cc1nc2c(C(=O)NCCc3ccc(Cl)cc3)c[nH]n2c(=O)c1Cc1ccc(Cl)cc1`, the survival was -14% (active).
Under `COc1cc(NS(=O)(=O)c2ccc3c(c2)CCCN3C(C)=O)cc(OC)c1OC` stands 89%; under `O=C(CN1C(=O)CCc2cc(S(=O)(=O)N3CCOCC3)ccc21)NCc1ccc(F)cc1`, 93%.
The same measure for `CCOc1ccc(NC(=O)Cn2c(=O)n(-c3cccc(OC)c3)c(=O)c3c4c(sc32)CCCC4)cc1`: 95%; for `COc1ccc(CCNC(=O)CCn2c(=O)c3ccccc3n(Cc3ccc(Cl)cc3)c2=O)cc1OC`: 119%; for `CCOC(=O)c1c(-c2cccs2)csc1NC(=O)C(F)(F)F`: 70%.
The same measure for `O=C(CSc1nc2c([nH]c3ccccc32)c(=O)n1-c1ccccc1)N1CCCCC1`: 73%; for `Cc1ccc(C(=O)COC(=O)CCCC(=O)Nc2cc(C(F)(F)F)ccc2Cl)cc1C`: 54%; for `COc1cccc(CNC(=O)Cn2c(=O)ccc3cc(S(=O)(=O)N4CCC(C)CC4)ccc32)c1`: 99%.
In the case of `Cc1ccc(CCNC(=O)c2c(C)oc3nc(C)nc(N4CCOCC4)c23)cc1`, the survival was 106%.
The same measure for `COc1ccc(CN2CCN(c3ncnc4sc5c(c34)CCCC5)CC2)cc1F`: 33% (active); for `Cc1cc(C)cc(NC(=O)CSc2nncn3c2cc2occc23)c1`: 46% (active).
The same measure for `Cc1cccc(NC(=O)c2ccc3c(O)c(S(=O)(=O)c4ccccc4)c(=O)[nH]c3c2)c1C`: 88%.
The same measure for `CCc1c(C)nc2nncn2c1NCc1ccc(OC)cc1`: 85%; for `O=C1C2(Cc3ccccc3)CN3CN(C2)CC1(Cc1ccccc1)C3`: 75%.
For `CN1CCc2nc3sc(C(=O)Nc4ccccc4C(F)(F)F)c(N)c3cc2C1`, the survival is 150%.
Under `Cc1ccc(OCCSc2nc3ccccc3n2CC(=O)N2CCOCC2)c(C)c1` stands 93%; under `Cc1cc(C)cc(NC(=O)C(=O)NCC(c2cccnc2)N2CCOCC2)c1` (stereo not given), 107%.
The same measure for `O=C(Cc1ccccc1)N=Nc1c(O)[nH]c2ccccc12`: 91%; for `Cc1cc2ncn(CCCCOc3ccccc3)c2cc1C`: -4% (active).
Under `COc1cccc(CNC(=O)CN2C(=O)CCn3nc(-c4cn(C)c5ccccc45)cc32)c1OC` stands 76%; under `Cc1ccccc1N1CCN(S(=O)(=O)c2nnc(NC(=O)c3ccc(Cl)cc3)s2)CC1`, 43% (active).
For `O=C(CCS(=O)(=O)c1nc(-c2cccs2)cc(C(F)(F)F)n1)Nc1ccc(F)c(Cl)c1`, the survival is 67%.
The same measure for `O=C1Nc2ccccc2N(O)N1c1ccccc1Cl`: 90%; for `O=C(NCCc1ccc(Cl)cc1)c1ccc2c(c1)N(Cc1ccc(F)cc1)C(=O)CS2`: 37% (active).
As to `CCC(Oc1ccccc1)C(=O)Nc1nccs1` (stereo not given), the survival is 79%.
The same measure for `COc1ccc(C(CC(=O)Nc2cc(Cl)c(OC)cc2OC)N2Cc3ccccc3C2=O)cc1` (stereo not given): 0% (active).
Under `Cc1c(NC(=O)C(C)(C)Oc2ccc(Cl)cc2)cccc1-c1nc2ccccc2o1` stands 2% (active); under `O=C1NC(=O)C2C3c4ccccc4C(c4ccccc43)C12` (stereo not given), 98%.
The same measure for `Cc1ccc(C)c(S(=O)(=O)c2nnn3c2nc(Nc2ccc(C)c(C)c2)c2sccc23)c1`: 77%.
For `Cc1cc(Nc2cccc(Cl)c2C)n2nc(Cc3ccccc3)nc2n1`, the survival is 49% (active).
The same measure for `Cc1ccc(C)c(N2CCN(S(=O)(=O)c3ccc4c(c3)n(C)c(=O)c(=O)n4C)CC2)c1`: 76%; for `NC(=O)CSc1ncnc2c1cnn2-c1ccccc1`: 82%; for `CN(C)CCCNc1c2c(nc3cc(-c4cccc(F)c4)nn13)CCC2`: 103%.
Regarding `CCC(=O)N1CCc2cc(S(=O)(=O)NCCC(=O)NC(C)c3ccccc3)ccc21` (stereo not given), the survival is 85%.
The same measure for `Cc1sc2ncn(CC(=O)N3CCN(c4ccc(F)cc4)CC3)c(=O)c2c1S(=O)(=O)N1CCC(C)CC1`: 75%.
Under `CCOc1ccc(NC(=O)CSc2nc3c([nH]c4ccccc43)c(=O)n2-c2cc(C)cc(C)c2)cc1` stands 89%; under `CN(C)c1ccc(CN(Cc2ccco2)C(=O)COc2ccc(F)cc2)cc1`, 91%.
Consider `Cc1ccc(CNC(=O)CN2C(=O)C3CCCCN3c3ccc(C(=O)N(C)C)cc32)cc1` (stereo not given), for which the survival was 88%.
Regarding `COc1ccc(S(=O)(=O)c2c(Nc3c(C)cccc3C)sc(C(=O)c3ccc(F)cc3)c2N)cc1`, the survival was 98%.
Under `COc1ccc(C(=O)NCC(c2ccco2)S(=O)(=O)c2cccs2)cc1` (stereo not given) stands 100%; under `CCC12CN3CC(C)(CN(C1)C3c1ccccc1C)C2=O` (stereo not given), 76%; under `CCc1ccc(CN2CCc3nc(Nc4ccccc4)ncc3C2)cc1`, 84%.
Under `O=C(Nc1cccc(NC(=O)c2ccccc2F)c1)c1ccccc1` stands 77%; under `CCCSc1ncc(Cl)c(C(=O)N(Cc2ccccc2)c2ccc(OC)cc2)n1`, 45% (active); under `CCCCNc1nc2ccccc2c2nc(-c3ccccc3)nn12`, -1% (active).
For `O=C(O)c1ccc(Nc2nc(-c3ccccc3)c3cc(Br)ccc3n2)cc1`, the survival is 21% (active).
With `COC(=O)C1=C(N)OC2=C(C(=O)CCC2)C1c1ccc(OC)cc1` (stereo not given), the survival was 102%.
The same measure for `CN(C)c1ccc(-c2nc3ccc(Cl)cn3c2Nc2ccc3c(c2)OCCO3)cc1`: 143%.
For the compound `COC(=O)c1cc2oc(C)cc2n1Cc1ccc(Cl)cc1`, the survival was 73%.
The same measure for `Cc1cccc(C(=O)Nc2c(-c3ccccc3)nc3cc(C)ccn23)c1`: 27% (active); for `Cc1ccccc1-c1nc(CN2CCCC(C(=O)NCc3ccc(Cl)cc3)C2)c(C)o1` (stereo not given): 61%; for `Cc1cn(C)c(CC(=O)N2CCN(c3ccccc3F)CC2)c1C(=O)O`: 89%.
The same measure for `O=C1CC(N2CCC(c3nc4ccccc4[nH]3)CC2)C(=O)N1` (stereo not given): 84%; for `CC1CCN(S(=O)(=O)c2cc(C(=O)N3CCN(c4ccccc4F)CC3)n(C)c2)CC1`: 70%.
